# Most compounds without a hit are left out; they make up all but 1.9% or so of the library.
# GLD-1 TGE inh: GLD-1/TGE RNA complex disruptors, primary screen, biochemical, fluorescence polarization. AID 2280, 2010. purified GLD-1 + fluorescein TGE RNA. Female germline-specific tumor suppressor gld-1 (Caenorhabditis elegans), Q17339. 320,000 compounds, 0.44% hits. inhibition, % at 5.96 µM;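 active = percent inhibition above a per-plate cutoff, the plate mean of test compounds plus 3 SD, cut at about 30% in these data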;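 note: 0% = DMSO wells with GLD-1 and probe and 100% = wells lacking GLD-1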
# Bcl-xL primary: inhibitors of human Bcl-xL, primary screen, biochemical, fluorescence polarization, HTS; GST-Bcl-xL / FITC-Bim BH3 peptide fluorescence polarization; inhibition, % at 10.9 µM; 320,000 compounds, 0.7% hits;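 active = inhibition above the mean of all tested compounds plus 3 SD, cutoff set per campaign, cut at about 30% in these data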;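 note: 0% = DMSO wells and 100% = unlabeled Bim-BH3 peptide competitor; inhibitors lower millipolarization by displacing the labeled peptide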
# MCL1 BIM primary: inhibitors of MCL1 binding to BIM-BH3, primary screen, biochemical, fluorescence polarization; GST-MCL1 / FITC-Bim-BH3 fluorescence polarization; inhibition, % at 10.9 µM; 320,000 compounds, 0.68% hits; AID 2057, 2009;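 active = inhibition above the mean inhibition of all tested compounds plus 3 SD, set per campaign, cut at about 40% in these data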;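 note: 0% = DMSO wells and 100% = unlabeled Bim-BH3 peptide control; higher means more loss of mP so more displacement of Bim peptide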
# CR mimetic SO: reduction of superoxide in aged yeast, primary screen, HTS; S. cerevisiae aged cells, superoxide DHE fluorescence; stronger effect = lower value; superoxide response (% of plate mean), % at 10 µM; 330,000 compounds, 0.18% hits; AID 2690, 2010;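 active = superoxide response under a set limit, about three screen SD below normal, cut at about 65% in these data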;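 note: yeast aged for seven days with compound at 30 °C before DHE staining; 100% = average MFI of all compound-treated wells on the plate with controls excluded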
# LANA-H2B inh: blockers of LANA interaction with H2A/H2B – biochemical, FP readout, HTS, primary screen; inhibition, % (concentration not given with the values); cell-free LANA-H2A/H2B peptide, fluorescence polarization; 320,000 compounds, 0.6% hits; AID 2629, 2010; Protein LANA1 (Human herpesvirus 8 type P (isolate GK18)), Q9QR71; in the data active = inhibition mostly above about 10%, no sharp cut-off; inactive = mostly below about 6.7%
# MEX-5 binding: MEX-5 zinc finger RNA-binding disruptors – biochemical, C. elegans, fluorescence polarization, MLPCN library, primary screen | Zinc finger protein mex-5 (Caenorhabditis elegans), Q9XUB2 | 300,000 compounds, 0.38% hits | MEX-5/FITC-TCR2 RNA binding; stronger effect = lower value | AID 1832, 2009 | activity score (negative = inhibition of binding), % at 10 µM;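 active = inhibition past about -25% in most replicates, and total fluorescence under double the plate's negative control median, limit read from the data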;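 note: 0% = DMSO and -100% = 5 µM competing unlabeled TCR2 RNA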
# Target sequence (Q9XUB2 whole entry, looked up): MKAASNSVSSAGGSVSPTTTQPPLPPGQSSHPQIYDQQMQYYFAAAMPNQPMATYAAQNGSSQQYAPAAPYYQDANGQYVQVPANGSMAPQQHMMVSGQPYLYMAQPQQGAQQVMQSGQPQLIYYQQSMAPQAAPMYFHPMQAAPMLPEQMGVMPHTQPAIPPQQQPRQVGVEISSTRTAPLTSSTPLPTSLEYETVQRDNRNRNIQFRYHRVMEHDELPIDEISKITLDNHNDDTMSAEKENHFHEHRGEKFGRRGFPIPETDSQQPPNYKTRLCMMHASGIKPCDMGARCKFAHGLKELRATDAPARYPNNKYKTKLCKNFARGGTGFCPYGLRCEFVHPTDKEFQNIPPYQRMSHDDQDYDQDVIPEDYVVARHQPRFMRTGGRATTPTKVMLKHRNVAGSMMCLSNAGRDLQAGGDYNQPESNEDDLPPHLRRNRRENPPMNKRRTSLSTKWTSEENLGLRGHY
# Starred values were filed as active, the others as inactive; i = inactive; ? = inconclusive; / = not tested or not shown; + = active, no number; ! = not active in a repeat.
SMILES,GLD-1 TGE inh,Bcl-xL primary,MCL1 BIM primary,CR mimetic SO,LANA-H2B inh,MEX-5 binding
O=C(CCCSc1ccc(Cl)cc1)Nc1cc(S(=O)(=O)N2CCOCC2)ccc1O,0,15,19,126,1,/
Cc1nc2sc(-c3ccccc3)cc2c(=O)n1-n1cccc1,7,5,3,118,0,-1
COc1ccc(CNC(=O)CN2C(=O)c3ccccc3C2=O)cc1,5,7,6,93,2,0
O=S(=O)(NCCCCCNS(=O)(=O)c1ccccc1)c1ccccc1,-2,1,4,220,16*!,2
COc1ccc(N2CCN(C(=O)C3CCCN(S(=O)(=O)c4ccc(F)cc4)C3)CC2)cc1 (stereo unspecified),-1,4,6,114,4,0
CCOC(=O)c1c(-c2ccccc2)csc1NC(=O)/C(C#N)=C/c1ccc(O)c(OC)c1,-75,-66,-96,104,-5,1
Clc1ccccc1C1Nc2cccc3cccc(c23)N1,10,38*,36,91,-2,-3
COc1ccc(Cl)cc1NC(=O)c1cc(-c2ccccc2O)n[nH]1,5,4,8,88,16*,2
O=C(CCc1ccccc1)NC1(Cc2ccccc2)CCN(CCCc2ccccc2)C1=O (stereo unspecified),1,9,4,88,1,/
COc1c2ccc(OCC/C(C)=C/C(=O)C=C(C)C)cc2nc2occc12,3,/,/,119,-2,/
Cc1ccc(C(c2sc3ncnn3c2O)N2CC(C)CC(C)C2)cc1 (stereo unspecified),-2,56*,-6,81,0,-1
CNC(=O)c1ccc(NC(=O)CC2SC(N3CCCC3)=NC2=O)cc1 (stereo unspecified),-2,-1,3,91,50*,/
CC(C)(C)OC(=O)N[C@@H](C(=O)OC(C)(C)C)c1ccccc1,-4,0,9,86,8,/
CCC12CCCN3CCc4c(n(c5ccccc45)C(O)(C(=O)OC)C1)C32 (stereo unspecified),19,31*,27,108,8,-13
Cc1ccc(S(=O)(=O)N(C)C)cc1NC(=O)C(C)OC(=O)c1cc[n+]([O-])cc1 (stereo unspecified),2,/,/,94,-6,/
O=C(COc1ccccc1)NCC(=O)N1CCCCCC1,4,-1,-4,104,50*,/
O=C(N/C(=C\c1ccc([N+](=O)[O-])cc1)C(=O)N1CCOCC1)c1ccccc1,5,8,6,77,2,1
O=Cc1sc([O-])nc1-[n+]1ccc2ccccc2c1,22,47*,41*,98,-4,-6
O=C(CN1C(=O)COc2ccccc21)NCCN1CCOCC1,5,3,-7,91,1,0
COc1ccccc1NC(=S)NNC(=O)c1cc(C)n(C)n1,3,0,4,107,1,-26*
COc1ccc2c(c1)c(/C=C/c1cc[n+](C)cc1)cn2C,58*,-31,-72,99,-208,?
O=C(CCSc1ccc(F)cc1)NNC(=O)c1ccc([N+](=O)[O-])cc1,6,1,0,152,-3,/
COc1cc2c(cc1OC)C(c1ccc(-c3ccc(Cl)c(Cl)c3)o1)=NCC2,3,3,-2,102,0,-35*
Cc1oc(-c2ccccc2)cc1C(N)=O,7,10,7,102,6,3
CC(=O)c1cc(NC(=O)c2ccc(Cl)cc2)c(=O)oc1/C=C/N(C)C,-151,-69,-103,92,6,-26*
SMILES,GLD-1 TGE inh,Bcl-xL primary,MCL1 BIM primary,CR mimetic SO,LANA-H2B inh,MEX-5 binding
CN(CC(=O)OCC(=O)NCc1ccccc1)S(=O)(=O)c1ccc(F)cc1,7,-5,-8,89,+,/
CCOC(=O)CNc1c(-c2ccc(F)cc2)nc2cnccn12,15,33*,24,106,5,-12
Cc1nc2nc(-c3cccs3)[nH]c2cc1Br,5,6,3,i,-1,-1
C[n+]1ccccc1/C=N/O,1,2,-7,91,18*!,2
CN(C)c1ccc(C(=O)/C=C/c2ccc(Br)cc2)cc1,-7,0,3,116,-1,3
CCOC(=O)CN=C1CC(C)(C)CC2=C1Sc1ncnc(N(C)C)c1N2,14,38*,29,96,/,-21
CC(C)Cn1c(CCC(N)=O)nnc1SC(C)C(=O)Nc1ccc2c(c1)OCO2 (stereo unspecified),-1,8,5,83,3,/
O=S(=O)(c1ccc(F)cc1)c1nc(-c2ccccc2F)oc1N1CCCCC1,-4,2,4,126,4,-2
O=S(=O)(NC1CC1)c1ccc(S(=O)(=O)N2CCC3(CC2)OCCO3)cc1,-10,5,5,109,19*,1
O=C(Nc1cccnc1Cl)c1cc(-c2cccc(O)c2)on1,-6,-2,-15,86,0,1
CCOc1cc(N2CCOCC2)c(OCC)cc1NC(=O)CSc1nnc(N)s1,1,/,/,106,-1,/
Cc1ccc(CNC(=O)c2ccc(Br)o2)cc1,-4,1,4,94,4,0
COc1c(CC=C(C)C)cc(C2CC(=O)c3c(O)cc(O)cc3O2)c(CC=C(C)C)c1O (stereo unspecified),8,4,2,93,-3,-1
O=C(NCC1CCCO1)C(=O)N/N=C/c1ccc(OCc2ccccc2Cl)cc1 (stereo unspecified),2,0,4,87,1,0
CCOC(=O)[C@H]1[C@H]2COc3ccc(Cl)cc3[C@@H]2N2C(=O)c3cc(F)c(F)cc3NC(=O)[C@@]12C,7,5,9,/,1,/
COc1ccc(S(=O)(=O)N2CCCCC2)cc1NC(=O)CCNC(=O)c1ccccc1Cl,8,32*,28,95,/,/
COc1cc2cc(C#N)c(SCC(=O)N3CCOCC3)nc2cc1OC,-1,10,9,93,7,3
COc1ccc(NC(=O)C2(S(=O)(=O)c3ccc(C)cc3)CC2)cc1OC,11,-2,-2,103,26*,-2
COc1cc(C(CCN2CCCC2)c2c(OC)cc(OC)c3c(-c4ccccc4)cc(=O)oc23)cc(OC)c1OC (stereo unspecified),2,-3,-7,106,-4,-48*

# Source: PubChem (several laboratories)
